Luc counter – Counterscreen for Luciferase (Kinase-Glo TM) Inhibition | Luciferin 4-monooxygenase (Photuris pensylvanica), Q27757 | Kinase-Glo luciferase, ATP luminescence, 8 min | Potency, µM (series often up to 38.3 µM), for inactives: top-dose activity change, negative = inhibition, actives largely listed as inhibitors | hit rate 0.28% among 200,000; also: % is scaled to controls: 0 for no effect and ±100 for the full control effect; nearly all actives have a fitted effect of over 60% in size
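Luminescence was the read-out, taken after 8-minute incubation at ambient temperature. Luciferase turned over luciferin with 10 uM ATP in imidazole pH 7.2 buffer containing KCl, MgCl2, Tween 20 and BSA.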
ELG1 genotox – qHTS screen for small molecules that induce genotoxicity in human embryonic kidney (HEK293T) cells expressing luciferase-tagged ELG1; HEK293T ELG1-luciferase reporter, luminescence, 16 h; Potency, µM (series often up to 46 µM), without a hit: top-dose activity change, positive = activation, hits mostly activators; AID 504466, 2011; hit rate 1.3% among 330,000; also: % of control where 0% means no effect; nearly all actives have a fitted effect of over 60% in size
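Quantitative HTS format in 1536-well plates. HEK293T ELG1-luciferase reporter cells receive test compound and are incubated 16 hr at 37 °C, 5% CO2; ONE-Glo added, 30 min room temperature, then luminescence read.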
SMN2 splice up – qHTS Assay for Enhancers of SMN2 Splice Variant Expression; HEK293 SMN2-luciferase splicing reporter, luminescence, 30-36 h; Potency, µM (top dose mostly 46.1 µM), without a hit: at the highest dose activity change, positive = activation, actives largely listed as activators; hit rate 2.8% among 210,000; also: % of control where 0% means no effect; nearly all actives have a fitted effect of over 55% in size
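HEK293 cells carry an SMN2 minigene-luciferase reporter in which exon 7 inclusion puts luciferase in frame. Cells were seeded at 2000 cells/well, attached for 10-12 hours, then exposed to compounds for 30-36 hours at 37C before ONE-Glo luminescence.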
Rab9 prom act – qHTS Assay for Rab9 Promoter Activators; Huh7 Rab9 promoter-luciferase reporter, luminescence, 24 h; Potency, µM (top dose mostly 9.22 µM), for inactives: at the top dose activation, negative = inhibition, hits mostly activators; hit rate 2.8% among 320,000; AID 485297, 2010; also: % of control where 0% means no effect; nearly all actives have a fitted effect of over 60% in size
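Stable Rab9-luc Huh7, 1500 cells/well, 2 h settle; cmpd in DMSO, 24 h, 37 °C/5% CO2; luciferase reagent 10 min RT; luminescence.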
FLuc modulator – qHTS profiling assay for firefly luciferase inhibitor/activator using purifed enzyme and Km concentrations of substrates (counterscreen for miR-21 project); Luciferin 4-monooxygenase (Photinus pyralis), P08659; purified FLuc, Km substrates, luminescence inhibition; Potency, µM (highest dose often 57.5 µM), for inactives: at the highest dose activity change, negative = inhibition, actives largely listed as inhibitors; hit rate 6.9% among 360,000; AID 588342, 2011;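 also: plate controls were vehicle for no effect and reference inhibitor for full effect; nearly all actives have a fitted effect of over 55% in size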
Target sequence (P08659 whole entry, looked up): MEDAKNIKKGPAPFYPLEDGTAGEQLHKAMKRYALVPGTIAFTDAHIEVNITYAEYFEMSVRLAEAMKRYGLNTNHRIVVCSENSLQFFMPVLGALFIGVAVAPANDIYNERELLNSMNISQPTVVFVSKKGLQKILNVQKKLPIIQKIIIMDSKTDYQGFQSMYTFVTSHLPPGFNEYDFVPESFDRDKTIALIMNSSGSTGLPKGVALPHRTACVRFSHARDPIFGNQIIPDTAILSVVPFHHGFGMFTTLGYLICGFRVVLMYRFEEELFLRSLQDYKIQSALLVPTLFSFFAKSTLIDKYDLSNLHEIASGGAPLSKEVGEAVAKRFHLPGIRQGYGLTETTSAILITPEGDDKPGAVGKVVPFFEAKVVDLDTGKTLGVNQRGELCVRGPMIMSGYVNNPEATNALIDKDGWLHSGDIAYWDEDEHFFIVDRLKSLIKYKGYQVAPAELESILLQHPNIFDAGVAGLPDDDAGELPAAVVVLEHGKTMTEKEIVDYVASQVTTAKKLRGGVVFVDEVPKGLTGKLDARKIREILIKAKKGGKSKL
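Purified P. pyralis luciferase (10nM final) with 10uM D-luciferin and 10uM ATP (Km levels) in 50mM Tris acetate pH 7.5, 10mM Mg acetate, 0.01% Tween-20, 0.05% BSA; qHTS 6-point titration, ~60 µM downward; luminescence read.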
NPC1 promoter act – qHTS Assay for NPC1 Promoter Activators; Huh7 NPC1 promoter luciferase reporter, 24 h; Potency, µM (titrated, usually from 9.22 µM), inactives show at the top dose activation, actives largely listed as activators; hit rate 2.4% among 320,000; also: % of control where 0% means no effect; nearly all actives have a fitted effect of over 60% in size
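Luminescence read-out of NPC1 promoter-driven luciferase in stably transfected Huh7 cells; compounds delivered in DMSO and left 24 h at 37C, 5% CO2, qHTS titration format.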
Numbers without * were called inactive; ? = inconclusive; · = no result given; [ ] = dose if it differs, or a comment. In the library only some 7.5% were active in any assay of this set; here they are far more common. Calls follow the shape of the dose curve; as a rule, active = well fitted curve in the direction sought with a large enough effect; inconclusive = small, poorly fitted or top-dose-only effect, or another doubt; inactive = no such curve, though single readings can be large; an effect the other way counts as inactive or inconclusive. Potency is read from the fitted curve at half-maximal effect.

SMILES	Luc counter	ELG1 genotox	SMN2 splice up	Rab9 prom act	FLuc modulator	NPC1 promoter act
Cc1ccc(NC(=O)C2CCCN(C(=O)c3ccc(Cl)cc3)C2)cc1 (stereo not drawn)	1%	1%	-7%	27%	?	2%
O=C(O)c1sccc1S(=O)(=O)Nc1ccc(Cl)cc1	0%	·	-7%	·	·	·
CCC1CO/C(=C(\C(Cl)=C(Cl)Cl)[N+](=O)[O-])N1 (stereo not drawn)	0%	7%	-13%	-9%	5%	-3%
O=C(O)/C=C/C(=O)Nc1ccc(-n2nccc2C(F)(F)F)cc1	·	1%	·	9%	17µM*	-1%
CN(C)CCNC(=O)CCCn1c(=O)c2cccn2c2ccccc21	·	·	·	·	15µM*	·
COC(=O)c1ccc(NC(=S)Nc2ccc(O)cc2)cc1	1%	1%	-9%	-4%	-5%	-1%
CC(C)C(=O)Nc1ccc(NC(=O)c2cccnc2)cn1	-1%	5%	2%	0%	0%	-6%
CC1CCN(C(=O)C(C)OC(=O)CSc2ccc([N+](=O)[O-])cc2)CC1 (stereo not drawn)	·	-3%	·	1%	0%	0%
Cc1cc(NC(=O)c2sc(Nc3ccc(F)cc3)nc2N)no1	0%	5%	24%	25%	-14%	18%
CC(=O)c1ccc(NC(=O)c2onc(C)c2Cl)cc1	·	?	·	0.63µM*	?	1.4µM*
Cc1[nH]n(-c2ccccc2)c(=O)c1/C=N/NC(=O)c1ccc(O)cc1O	·	?	·	11%	2.1µM*	19%
CNC(=S)NNc1nncc2ccccc12	1%	5%	22%	-2%	0%	-2%
Cc1ccc(C)c(N=Nc2ccc(O)c3ncccc23)c1	-12%	?	-96%	8%	11µM*	?
O=C(C1=C(O)C(=O)N(CC2CCCO2)C1c1ccccc1Cl)c1ccco1 (stereo not drawn)	·	-2%	·	5%	3%	1%
C=CCS/C(N)=N\N=C\c1cc(Br)cc([N+](=O)[O-])c1O	·	-3%	·	4%	?	-1%
O=C(Nc1ccccn1)c1sc2cccc(F)c2c1Cl	-13%	?	2.5µM*	?	0.38µM*	?
O=C(CNC(=O)c1ccccn1)N=Nc1c(O)[nH]c2ccccc12	·	-1%	·	11%	15µM*	0%
CCOC(=O)N1N=C(c2ccc(C)cc2)CC1(O)C(F)(F)F (stereo not drawn)	5%	?	21%	0.71µM*	5.4µM*	0.89µM*
COc1ccc(-c2ccc(SCC(=O)N3CCOCC3)nn2)cc1OC	-9%	?	-22%	4%	15µM*	22%
CCN(CC)C(=S)SCC(=O)c1ccc(Br)cc1	0%	?	?	?	19µM*	?
O=C(COc1ccccc1Cl)Nc1cc(-c2ccccc2F)nn1-c1ccccc1	·	·	·	·	-1%	·
Cn1ccc2cc(-c3ccc4ncnc(NCc5ccc6c(c5)OCO6)c4c3)ccc21	·	·	·	-9%	?	-3%
CCOc1ccc(C(CC(=O)O)NC(=O)C(c2ccccc2)c2ccccc2)cc1OC (stereo not drawn)	·	0%	·	-3%	6%	6%[1.84 µM]
CC(=O)N=C(N)Sc1nc2ccccc2[nH]1	-11%	?	13µM*	4µM*	15µM*	2.5µM*
CC(=O)/C=C\c1ccccc1OC(=O)c1cc2ccccc2oc1=O	·	2%	·	-2%	-4%	-6%
SMILES	Luc counter	ELG1 genotox	SMN2 splice up	Rab9 prom act	FLuc modulator	NPC1 promoter act
CCCC(=O)OCC(=O)Nc1ccc(N=Nc2ccccc2)cc1	-1%	21µM*	16µM*	3.5µM*	9.5µM*	2.2µM*
CCOc1ccc2nc(N3CCCC(C(=O)Nc4ccc(Br)c(C)c4)C3)sc2c1 (stereo not drawn)	·	·	24%	·	6µM*	·
CCn1c(SCC(=O)Nc2ccccc2N2CCOCC2)nnc1-c1ccccc1	4%	-3%	-2%	1%	3%[2.3 µM]	1%
COc1ccc2cc3c(N)c(C(=O)N4CCCC4)sc3nc2c1	-6%	?	11µM*	1.4µM*	2.7µM*	1.8µM*
N#Cc1nccnc1S(=O)(=O)c1cccs1	·	-20%	·	-49%	?	-7%
c1ccc(OCCSc2nnc3sc4ccccc4n23)cc1	-5%	?	28%	0.32µM*	0.43µM*	0.35µM*
Cc1cc(Cl)ccc1NC(=S)NCCC(c1ccccc1)c1ccccc1	2%	-35%	-29%	-7%	1%	-2%
COc1ccc(C(=O)Nc2ccc(-c3nnn(CC(=O)N4CCN(C(=O)c5ccco5)CC4)n3)cc2)cc1	-2%	-7%	-13%	1%	13µM*	2%
CC1Oc2ccccc2C=C1/C=N/NC(=O)c1ccncc1 (stereo not drawn)	·	0%	·	-2%	17µM*	0%
CCCc1ccc(OCc2ccc(C(=O)N3CCSCC3)o2)cc1	·	10µM*	·	2.2µM*	21µM*	2.2µM*
CCOc1cccc(C(=O)Nc2ccc3c(c2)OCCO3)c1	·	2.3µM*	·	?	1.5µM*	?
Cc1ccc(-c2nc(N=Nc3ccc(O)cc3)n[nH]2)cc1	-1%	2%	25µM*	-9%	8.5µM*	5%
Cc1ccc(C)c(NC(=S)N/N=C2/CCCCc3ccccc32)c1	-2%	-9%	-38%	-3%	2%	0%
CC(C)c1ccc2nc3sc(C(=O)N4CCc5ccccc5C4)c(N)c3cc2c1	-2%	21%	16%	17%	17µM*	13%
CCOC(=O)c1c(NC(=O)c2ccc(S(=O)(=O)N3CCC(C)CC3)cc2)sc2c1CCN(CC)C2	·	·	·	·	-2%	·
O=C(CSc1ccc2ccccc2c1)Nc1ncccn1	·	1%	·	-2%	?	-1%
CCN(Cc1ccccc1)C(=O)c1cc2c(OC)c(OC)c(OC)cc2[nH]1	·	0%	·	-8%	-13%	-10%
O=C(Nc1cccnc1Cl)c1noc2c1CCc1ccccc1-2	-2%	27%	·	3.2µM*	?	2.5µM*
COc1cc(/C=C2/C(=O)NN(c3cccc(F)c3)C2=O)ccc1OC(=O)c1ccco1	-1%	12%	-13%	1%	24µM*	5%
CCOC(=O)c1c(Cc2ccccc2)c[nH]c1C	-4%	?	-35%	-1%	?	0%
COc1ccc(-c2cn(CCO)c(CCN)n2)cc1	·	-1%	·	0%	-1%	-1%
C/C(=N\Nc1ccc(C(=O)O)cc1)c1ccc2c(c1)Nc1ccccc1S2	·	11%	·	?	2.1µM*	?
C[C@H]1Cc2c(COc3ccccc3)nc3c(c2CO1)CN(C(=O)c1ccco1)CC3	-5%[7.66 µM]	·	7%[9.22 µM]	·	·	·

Compound activity as filed in PubChem BioAssay.
